# Laboratory results reported in ChEMBL document CHEMBL1961873, “Compounds: GSK PKIS; Assays: Nanosyn kinase panel” (2012).
# Key:
# [1] = target: Sphingosine kinase 1 (Homo sapiens) (UniProt Q9NYA1); conditions: at 1 µM;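 further: mean SPHK1 inhibition value reported from the GSK PKIS kinase panel screen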
# [2] = target: T1, Sphingosine kinase 2 (Homo sapiens) (UniProt Q9NRA0); conditions: at 0.1 µM
# T1 sequence (whole entry): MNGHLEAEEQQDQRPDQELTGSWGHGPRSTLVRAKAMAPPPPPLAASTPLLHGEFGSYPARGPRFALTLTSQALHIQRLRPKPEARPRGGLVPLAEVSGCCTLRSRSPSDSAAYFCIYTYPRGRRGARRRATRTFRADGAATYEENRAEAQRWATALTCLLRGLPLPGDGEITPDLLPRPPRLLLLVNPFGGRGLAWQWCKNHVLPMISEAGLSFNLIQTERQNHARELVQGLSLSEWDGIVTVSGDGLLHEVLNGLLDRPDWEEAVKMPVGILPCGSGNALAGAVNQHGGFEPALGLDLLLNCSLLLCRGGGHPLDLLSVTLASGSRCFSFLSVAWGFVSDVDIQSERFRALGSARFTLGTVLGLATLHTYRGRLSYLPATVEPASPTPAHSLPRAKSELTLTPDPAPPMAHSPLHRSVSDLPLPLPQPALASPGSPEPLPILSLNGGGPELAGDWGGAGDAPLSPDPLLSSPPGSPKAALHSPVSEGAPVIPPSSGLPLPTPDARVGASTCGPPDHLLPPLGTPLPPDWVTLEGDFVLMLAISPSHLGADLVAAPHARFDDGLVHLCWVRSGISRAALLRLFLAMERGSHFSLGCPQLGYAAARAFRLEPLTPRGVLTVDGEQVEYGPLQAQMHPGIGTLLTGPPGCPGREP
# [3] = target: T1, Sphingosine kinase 2 (Homo sapiens); conditions: at 1 µM
# [4] = target: Casein kinase II subunit alpha (Homo sapiens) (UniProt P68400); conditions: at 0.1 µM
# Casein kinase II subunit alpha (Homo sapiens), sequence (P68400 whole entry, looked up): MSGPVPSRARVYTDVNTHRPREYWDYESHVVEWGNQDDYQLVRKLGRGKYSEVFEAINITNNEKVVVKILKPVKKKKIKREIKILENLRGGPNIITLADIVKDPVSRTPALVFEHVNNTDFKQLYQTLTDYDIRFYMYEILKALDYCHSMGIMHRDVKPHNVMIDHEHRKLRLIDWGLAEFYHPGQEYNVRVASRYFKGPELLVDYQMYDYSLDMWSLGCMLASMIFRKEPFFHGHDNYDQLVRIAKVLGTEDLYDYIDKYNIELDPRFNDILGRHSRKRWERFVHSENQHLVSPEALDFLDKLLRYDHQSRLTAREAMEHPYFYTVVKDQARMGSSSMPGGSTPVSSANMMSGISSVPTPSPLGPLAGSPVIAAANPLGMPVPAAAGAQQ
# [5] = target: Casein kinase II subunit alpha (Homo sapiens) (UniProt P68400); conditions: at 1 µM
# [6] = target: T2, Inhibitor of nuclear factor kappa-B kinase subunit alpha (Homo sapiens) (UniProt O15111); conditions: at 0.1 µM
# T2 sequence (whole entry): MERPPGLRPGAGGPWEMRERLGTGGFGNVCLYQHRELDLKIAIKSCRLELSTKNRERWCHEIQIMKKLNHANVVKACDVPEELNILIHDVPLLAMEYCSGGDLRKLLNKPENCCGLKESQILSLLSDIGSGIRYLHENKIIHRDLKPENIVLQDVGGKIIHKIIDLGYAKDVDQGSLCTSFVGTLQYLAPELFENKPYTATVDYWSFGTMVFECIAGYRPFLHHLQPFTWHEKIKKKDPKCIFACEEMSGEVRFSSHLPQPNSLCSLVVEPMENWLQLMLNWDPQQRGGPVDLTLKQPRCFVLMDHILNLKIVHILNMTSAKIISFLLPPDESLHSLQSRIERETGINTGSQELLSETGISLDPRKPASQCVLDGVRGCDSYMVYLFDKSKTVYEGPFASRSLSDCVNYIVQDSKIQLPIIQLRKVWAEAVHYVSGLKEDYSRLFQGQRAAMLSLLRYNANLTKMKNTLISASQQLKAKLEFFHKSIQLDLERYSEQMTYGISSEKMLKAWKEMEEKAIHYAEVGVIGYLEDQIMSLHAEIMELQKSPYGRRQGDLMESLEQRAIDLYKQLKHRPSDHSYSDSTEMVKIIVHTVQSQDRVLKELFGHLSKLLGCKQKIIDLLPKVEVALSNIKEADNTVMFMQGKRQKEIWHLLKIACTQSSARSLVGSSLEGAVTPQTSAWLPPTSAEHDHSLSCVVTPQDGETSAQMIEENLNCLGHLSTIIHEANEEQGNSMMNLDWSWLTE
# [7] = target: T2, Inhibitor of nuclear factor kappa-B kinase subunit alpha (Homo sapiens); conditions: at 1 µM
# [8] = target: T3, Inhibitor of nuclear factor kappa-B kinase subunit beta (Homo sapiens) (UniProt O14920); conditions: at 0.1 µM
# T3 sequence (whole entry): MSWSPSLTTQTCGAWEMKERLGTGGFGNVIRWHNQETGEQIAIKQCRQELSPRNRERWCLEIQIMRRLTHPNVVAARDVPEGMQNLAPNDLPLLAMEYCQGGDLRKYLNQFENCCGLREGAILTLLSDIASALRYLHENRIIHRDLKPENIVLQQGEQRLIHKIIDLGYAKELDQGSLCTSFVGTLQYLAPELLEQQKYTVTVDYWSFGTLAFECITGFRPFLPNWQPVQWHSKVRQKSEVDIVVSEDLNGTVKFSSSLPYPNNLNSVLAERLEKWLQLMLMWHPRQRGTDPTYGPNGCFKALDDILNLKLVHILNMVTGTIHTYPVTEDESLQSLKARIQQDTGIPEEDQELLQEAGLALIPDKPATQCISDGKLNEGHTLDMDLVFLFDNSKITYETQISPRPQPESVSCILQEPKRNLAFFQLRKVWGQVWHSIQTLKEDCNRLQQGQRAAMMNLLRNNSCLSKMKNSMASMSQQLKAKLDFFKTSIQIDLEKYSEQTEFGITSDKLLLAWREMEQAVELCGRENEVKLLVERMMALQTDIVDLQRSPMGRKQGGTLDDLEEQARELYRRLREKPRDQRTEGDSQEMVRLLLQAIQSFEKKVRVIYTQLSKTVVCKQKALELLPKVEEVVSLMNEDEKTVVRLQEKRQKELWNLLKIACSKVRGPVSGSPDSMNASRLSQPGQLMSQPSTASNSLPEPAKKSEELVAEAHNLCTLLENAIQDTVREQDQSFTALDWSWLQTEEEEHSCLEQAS
# [9] = target: T3, Inhibitor of nuclear factor kappa-B kinase subunit beta (Homo sapiens); conditions: at 1 µM
# [10] = target: T4, Inhibitor of nuclear factor kappa-B kinase subunit epsilon (Homo sapiens) (UniProt Q14164); conditions: at 0.1 µM;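 further: mean inhibition of IKKε reported, from the GSK PKIS dataset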
# T4 sequence (whole entry): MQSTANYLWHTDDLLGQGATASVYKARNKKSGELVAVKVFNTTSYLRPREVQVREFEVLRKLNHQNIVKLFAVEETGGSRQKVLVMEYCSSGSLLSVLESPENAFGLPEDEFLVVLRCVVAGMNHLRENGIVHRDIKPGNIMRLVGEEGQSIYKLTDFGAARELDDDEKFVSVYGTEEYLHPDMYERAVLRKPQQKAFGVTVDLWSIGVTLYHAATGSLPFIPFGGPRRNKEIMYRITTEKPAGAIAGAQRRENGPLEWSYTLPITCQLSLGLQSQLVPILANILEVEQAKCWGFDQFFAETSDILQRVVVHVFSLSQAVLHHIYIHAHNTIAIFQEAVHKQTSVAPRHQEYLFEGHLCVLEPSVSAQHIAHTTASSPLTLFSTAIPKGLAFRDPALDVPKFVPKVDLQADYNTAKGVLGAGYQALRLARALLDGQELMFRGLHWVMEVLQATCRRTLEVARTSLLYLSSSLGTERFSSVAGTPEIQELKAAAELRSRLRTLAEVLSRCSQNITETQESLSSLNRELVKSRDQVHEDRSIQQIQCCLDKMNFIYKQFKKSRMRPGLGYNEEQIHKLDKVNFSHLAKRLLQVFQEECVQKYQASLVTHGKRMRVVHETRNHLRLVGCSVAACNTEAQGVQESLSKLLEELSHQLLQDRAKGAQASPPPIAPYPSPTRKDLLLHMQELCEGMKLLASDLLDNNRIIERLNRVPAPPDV
# Sphingosine kinase 1 (Homo sapiens), sequence (Q9NYA1 whole entry): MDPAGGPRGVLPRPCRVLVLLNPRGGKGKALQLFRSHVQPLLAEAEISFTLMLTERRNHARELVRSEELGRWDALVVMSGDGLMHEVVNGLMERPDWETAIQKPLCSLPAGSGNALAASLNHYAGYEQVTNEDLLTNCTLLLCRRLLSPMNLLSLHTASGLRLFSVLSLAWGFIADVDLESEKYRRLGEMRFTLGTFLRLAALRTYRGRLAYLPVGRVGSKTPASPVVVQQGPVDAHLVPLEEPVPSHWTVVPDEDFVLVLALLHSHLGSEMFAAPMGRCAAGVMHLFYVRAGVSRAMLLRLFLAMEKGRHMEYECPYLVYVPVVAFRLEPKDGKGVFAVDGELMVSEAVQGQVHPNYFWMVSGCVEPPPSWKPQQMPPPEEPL
compound,measurement,setting,value
O=C(Nc1n[nH]c2nc(-c3ccco3)c(Br)cc12)C1CC1,inhibition,[1],-1.04%
same,inhibition,[2],0.57%
same,inhibition,[3],0.07%
same,inhibition,[4],-0.1%
same,inhibition,[5],-1.87%
same,inhibition,[6],-4.07%
same,inhibition,[7],-2.15%
same,inhibition,[8],1.61%
same,inhibition,[9],2.38%
same,inhibition,[10],3.19%
